Assay [1] is described as follows: HepG2 liver cancer cell viability effects, profiling panel, resazurin fluorescence, 24 h, PK04 Diversity Set (AID 1172). To be noted: higher = more signal. On the technique in general: Resazurin is reduced to fluorescent resorufin, in cell work by metabolically active cells.
Assay [2] in a line: basal S. cerevisiae growth modulation, no modifier, primary screen, OD600, strain BY4716, 24 h, basal condition (AID 1173). The following applies: OD600, 24 h, higher = more signal, called active from +8 up or from −8 down.
Assay [3] is described as follows: MM1S myeloma cell viability, profiling panel, resazurin fluorescence, basal, 24 h, PK04 Diversity Set (AID 1174).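 Further: MM1S multiple myeloma cell line.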 To be noted: higher = more signal, called active from +8 up or from −8 down.
Assay [4] has as its target Dihydroorotate dehydrogenase (quinone), mitochondrial (Plasmodium falciparum (isolate 3D7)) (UniProt Q08210). The assay is described as follows: PfDHODH enzyme inhibitors, primary screen, biochemical, C-terminal His tag, absorbance 600 nm (AID 1175).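 Further: recombinant parasite enzyme with a five histidine tag at its C terminus.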 To be noted: DCIP absorbance 600 nm, higher = more signal, called active from +8 up or from −8 down.
A short description of assay [5]: P. aeruginosa biofilm formation inhibitors, primary screen, strain PAO1, LB-PBS medium, absorbance 600 nm (AID 1176). To be noted: P. aeruginosa PAO1 growth/biofilm, A600, 12 h; higher = more signal.
Assay [6] can be described thus: S. cerevisiae RM11-1a growth modifiers, primary screen, strain RM11-1a, OD600, basal, 24 h (AID 1177).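 Further: cultures grown under basal conditions with no added stressor.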 To be noted: OD600, 24 h, higher = more signal, called active from +8 up or from −8 down.
The nature of assay [7]: E. coli acrAB mutant growth effects, primary screen, E. coli filamentation inducers, strain DRC39, OD650, 24 h (AID 1178).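 Further: growth measured as culture turbidity by optical density at 650 nm.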 The following applies: higher = more signal, called active from +8 up or from −8 down.
A short description of assay [8]: E. coli acrAB mutant growth effects, primary screen, E. coli filamentation inducers, strain DRC39, OD650, 48 h (AID 1179).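 Further: screen aims at cell division blockers that make cells filament.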 The following applies: E. coli DRC39 delta-acrAB growth, higher = more signal, called active from +8 up or from −8 down.
Assay [9] is described as follows: RPMI8226 myeloma cell viability, profiling panel, resazurin fluorescence, basal, 24 h, PK04 Diversity Set (AID 1180).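 Further: RPMI8826 multiple myeloma cell line at 5000 cells per well.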 The following applies: higher = more signal.
Assay [10] deals with E3 ubiquitin-protein ligase XIAP (Homo sapiens) (UniProt P98170). The assay is described as follows: XIAP binders, primary screen, biophysical, small-molecule microarray, fluorescence 635 nm (AID 1181).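 Further: score merges 667 nm emission and signal to noise over triplicate slides.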 To be noted: small-molecule microarray binding, higher = more signal.
Assay [11] deals with XIP peptide (Xip251-270) binding. The assay is described as follows: small-molecule binders of XIP peptide, primary screen, biochemical, small-molecule microarray, fluorescence 635/667 nm, 0.1 µg/mL protein (AID 1182). To be noted: fluorescent protein binding, 635 nm, higher = more signal, called active from +8 up or from −8 down.
Assay [12] deals with XIP peptide (Xip251-270). The assay is described as follows: small-molecule binders of XIP peptide, primary screen, biochemical, small-molecule microarray, fluorescence 635/667 nm, 0.5 µg/mL protein (AID 1183). To be noted: small-molecule microarray binding, fluorescence 635 nm; higher = more signal.
Assay [13] can be described thus: Plasmodium falciparum growth inhibition, primary screen, strain 3D7, DAPI fluorescence, 100 nL (AID 1184).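 Further: parasites grown inside human red blood cells in medium with human serum.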 To be noted: P. falciparum 3D7 growth, 3 d, higher = more signal.
Assay [14] deals with Homeobox protein Hox-A13 (Mus musculus) (UniProt Q62424). The assay is described as follows: inhibitors of HoxA13-DNA binding, primary screen, biochemical, fluorescence polarization, labeled oligonucleotide (AID 1185). To be noted: 15 min, higher = more signal, called active from +8 up or from −8 down. On the technique in general: Fluorescence polarisation rises when a labelled molecule tumbles more slowly, as on binding a larger partner.

The nature of assay [15]: inhibitors of hydroxyurea-induced Chk1 phosphorylation, primary screen, imaging, HeLa, phospho-Chk1 antibody, percent positive cells (AID 1186). The following applies: hydroxyurea-induced phospho-Chk1 immunofluorescence imaging, higher = more signal.
Assay [16] is described as follows: inhibitors of hydroxyurea-induced Chk1 phosphorylation, primary screen, imaging, HeLa, phospho-Chk1 nuclear intensity (AID 1187). The following applies: hydroxyurea-induced phospho-Chk1 immunofluorescence imaging, higher = more signal.

Active and inactive are the calls of the source. Unless noted, how the calls were made is not given here.

Sequence of E3 ubiquitin-protein ligase XIAP (Homo sapiens) (P98170 whole entry, looked up): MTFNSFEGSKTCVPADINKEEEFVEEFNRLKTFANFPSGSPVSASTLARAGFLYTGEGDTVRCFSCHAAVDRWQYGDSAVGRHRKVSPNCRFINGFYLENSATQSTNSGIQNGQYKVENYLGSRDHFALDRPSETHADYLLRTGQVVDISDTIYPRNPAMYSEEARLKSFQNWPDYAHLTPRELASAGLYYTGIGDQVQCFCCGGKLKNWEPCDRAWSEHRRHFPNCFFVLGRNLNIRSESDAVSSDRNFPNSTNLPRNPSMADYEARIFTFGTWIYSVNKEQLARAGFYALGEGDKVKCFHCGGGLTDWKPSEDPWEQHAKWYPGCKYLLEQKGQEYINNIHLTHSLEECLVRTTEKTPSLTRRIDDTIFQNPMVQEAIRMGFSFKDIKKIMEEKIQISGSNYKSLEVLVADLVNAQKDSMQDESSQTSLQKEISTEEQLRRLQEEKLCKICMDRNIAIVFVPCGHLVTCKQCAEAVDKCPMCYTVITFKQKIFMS
Sequence of Dihydroorotate dehydrogenase (quinone), mitochondrial (Plasmodium falciparum (isolate 3D7)) (Q08210 whole entry, looked up): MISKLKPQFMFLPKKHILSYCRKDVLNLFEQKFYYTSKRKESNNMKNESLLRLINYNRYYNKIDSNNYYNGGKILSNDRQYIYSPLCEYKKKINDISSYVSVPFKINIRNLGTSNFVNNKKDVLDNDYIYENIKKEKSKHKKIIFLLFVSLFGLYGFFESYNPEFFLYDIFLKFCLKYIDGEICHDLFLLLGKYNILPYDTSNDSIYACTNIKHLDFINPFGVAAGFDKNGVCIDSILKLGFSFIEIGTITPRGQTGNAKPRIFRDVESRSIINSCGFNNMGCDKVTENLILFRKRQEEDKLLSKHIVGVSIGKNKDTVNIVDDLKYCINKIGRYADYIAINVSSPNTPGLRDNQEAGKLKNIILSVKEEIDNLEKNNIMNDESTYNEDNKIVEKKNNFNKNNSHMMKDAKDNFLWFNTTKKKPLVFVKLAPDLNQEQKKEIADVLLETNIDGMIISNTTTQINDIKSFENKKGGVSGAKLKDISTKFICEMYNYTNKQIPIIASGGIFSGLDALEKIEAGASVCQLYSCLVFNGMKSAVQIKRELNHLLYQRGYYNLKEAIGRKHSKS
Sequence of Homeobox protein Hox-A13 (Mus musculus) (Q62424 whole entry, looked up): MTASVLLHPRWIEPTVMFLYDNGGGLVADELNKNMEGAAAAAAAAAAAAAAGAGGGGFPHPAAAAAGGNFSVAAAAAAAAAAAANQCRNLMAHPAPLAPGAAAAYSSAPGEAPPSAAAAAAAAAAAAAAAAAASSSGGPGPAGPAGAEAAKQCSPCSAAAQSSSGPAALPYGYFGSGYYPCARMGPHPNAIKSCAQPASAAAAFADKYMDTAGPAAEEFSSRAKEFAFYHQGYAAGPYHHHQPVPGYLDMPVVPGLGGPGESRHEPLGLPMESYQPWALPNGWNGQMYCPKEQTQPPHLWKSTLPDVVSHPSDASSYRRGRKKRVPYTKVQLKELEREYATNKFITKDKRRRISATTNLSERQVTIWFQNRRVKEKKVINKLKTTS

For `O=C1[C@H]2C=C(I)[C@H](C[C@@H]2OCCCCCCO)[C@@]12CO2`, the z-score in [1] is 0.21; in assay [2] it was -1.77 (inactive); in assay [3], -0.394 (inactive); in assay [5], 1.13 (inactive); in assay [6], -0.473 (inactive); in [7] it was -0.875 (inactive). Further, the z-score was -0.482 (inactive) in assay [8]; -0.658 in [9]; 1.09 in [13]; -3.09 (inactive) in [14]; -0.116 (inactive) in [15]; -0.124 (inactive) in assay [16]. In addition, the composite z-score in assay [4] was 0.742 (inactive); in [10] it was -0.109; in assay [11], -0.0604 (inactive); in [12], 0.77.

With `COCCOC(=O)N1C(=O)[C@@]2(c3cc(C#Cc4ccc(OC)cc4)ccc31)[C@H](c1ccc(OCCO)cc1)N1[C@H](c3ccccc3)[C@H](c3ccccc3)OC(=O)[C@H]1[C@@H]2C(=O)NC[C@H](O)c1ccccc1`, the z-score is -0.234 in assay [1]; 3.05 (inactive) in assay [2]; -0.486 (inactive) in assay [3]; 5.17 (inactive) in assay [5]; 3.81 (inactive) in [6]; -0.6 (inactive) in assay [7]. Further, the z-score in assay [8] was -0.189 (inactive); in assay [9], -0.508; in assay [13], -1.66; in assay [14] it was -0.532 (inactive); in assay [15] it was 0 (inactive); in assay [16], -0.0275 (inactive). Also, the composite z-score in assay [4] was -1.12 (inactive); in assay [10] it was 0.115; in assay [11], 0.849 (inactive); in [12] it was 0.713.

`O=C1NC(=O)C2C1C=CC(C(O)c1ccc([N+](=O)[O-])cc1)N2Nc1ccccn1` (stereo not given): the z-score is -0.731 in assay [1]; 0.579 (inactive) in assay [2]; -0.76 (inactive) in assay [3]; 0.586 (inactive) in assay [5]; 0.485 (inactive) in [6]; -0.16 (inactive) in assay [7]. Besides, the z-score in assay [8] was -0.372 (inactive); in assay [9] it was -0.723; in [13], 1.21; in assay [14], -2.37 (inactive); in [15], -0.284 (inactive); in assay [16], -0.347 (inactive). Further, the composite z-score is 0.622 (inactive) in [4], 0.103 in assay [10], -0.254 (inactive) in assay [11] and 0.726 in [12].

With `COC(=O)[C@@]1(Cc2ccc(F)cc2)[C@H]2c3cc(C(=O)N(C)C)n(CCc4ccc(O)c(O)c4)c3C[C@H]2CN1C(=O)c1ccccc1`, the z-score in [1] was 0.515; in [2] it was 0.634 (inactive); in assay [3] it was -1.01 (inactive); in [5], -0.154 (inactive); in assay [6] it was 0.232 (inactive); in assay [7], -0.0718 (inactive). The z-score in [8] is 0.157 (inactive); in [9] it was -0.834; in assay [13], 0.162; in assay [14] it was -3.03 (inactive); in assay [15], -0.361 (inactive); in assay [16] it was 0.0787 (inactive). Further, the composite z-score in assay [4] was -0.137 (inactive); in assay [10] it was 0.122; in [11] it was -0.574 (inactive); in assay [12] it was 0.162.

In the case of `COC(=O)[C@@]1(Cc2ccc(OC)cc2)[C@H]2c3cc(C(=O)N4CCCC4)n(Cc4ccc(C(F)(F)F)nc4)c3C[C@H]2CN1C(=O)c1ccccc1`, the z-score in assay [1] is -0.35; in assay [2], 1.37 (inactive); in assay [3] it was -1.07 (inactive); in [5], 1.08 (inactive); in [6] it was -0.809 (inactive); in [7] it was -0.886 (inactive). In addition, the z-score was -0.71 (inactive) in assay [8]; -2.32 in assay [9]; -1.5 in assay [13]; -5.12 (inactive) in [14]; 0.664 (inactive) in assay [15]; 0.712 (inactive) in assay [16]. The composite z-score in assay [4] was -0.77 (inactive); in assay [10], -0.02; in assay [11], 0.143 (inactive); in assay [12], -0.39.

For `C=C(CCCC)C(=O)CC[C@H](OC(=O)c1ccccc1-c1ccccc1C(=O)O)c1ccc(OCCO)cc1`, the z-score was 0.359 in [1]; -1.6 (inactive) in assay [2]; -0.429 (inactive) in assay [3]; 0.203 (inactive) in [5]; 0.152 (inactive) in assay [6]; 0.373 (inactive) in assay [7]. In addition, the z-score in [8] was -0.636 (inactive); in assay [9] it was 0.147; in assay [13], -3.08; in assay [14], -6.36 (inactive); in assay [15], 0.0505 (inactive); in assay [16] it was -0.0839 (inactive). The composite z-score in assay [4] is -1.03 (inactive); in [10], 0.0652; in assay [11], 2.21 (inactive); in assay [12] it was 0.546.

Turning to `CCCN1C(=O)[C@@]2(c3ccc([N+](=O)[O-])cc3)CC(=O)N(CC34CC5CC(CC(C5)C3)C4)[C@@H]2c2ccc(CO)cc21`, the z-score in [1] is -0.113; in assay [2], -0.547 (inactive); in assay [3], -0.148 (inactive); in [5] it was 0.186 (inactive); in [6], -0.664 (inactive); in assay [7], 0.2 (inactive). For the same molecule, the z-score in assay [8] is -0.255 (inactive); in assay [9], -0.559; in [13], 0.877; in assay [14] it was -1.71 (inactive); in assay [15], 0.177 (inactive); in assay [16] it was -0.16 (inactive). Further, the composite z-score in assay [4] is -4.78 (inactive); in assay [10], 0.0666; in assay [11], -0.349 (inactive); in [12], 0.483.

In the case of `CCCC=C(CCC)[C@@H](NC(=O)OCC(C)C)c1ccc(C(=O)OC)cc1`, the z-score in assay [1] is 1.78; in assay [2] it was 0.463 (inactive); in [3] it was 0.287 (inactive); in assay [5], 0.523 (inactive); in assay [6], -0.578 (inactive); in assay [7] it was 0.386 (inactive). Also, the z-score in assay [8] was -0.0328 (inactive); in assay [9], 0.754; in assay [13], -0.102; in assay [14], -1.31 (inactive); in assay [15] it was -0.468 (inactive); in assay [16], -0.598 (inactive). Also, the composite z-score in assay [4] is -0.456 (inactive); in [10], 0.0651; in [11], 0.402 (inactive); in [12] it was 0.279.

With `C=CCN1C(=O)[C@]2(O[C@H](CCn3cc([C@H](O)c4ccccc4)nn3)[C@@H]([Si](C)(C)c3ccc(OC)cc3)[C@@H]2C)c2cc(NC(=O)c3ccc(OC)cc3)ccc21`, the z-score is -1.66 in [1]; -0.971 (inactive) in assay [2]; -3.65 (inactive) in assay [3]; 1.59 (inactive) in assay [5]; 1.11 (inactive) in assay [6]; 0.517 (inactive) in assay [7]. The z-score in [8] was 0.418 (inactive); in assay [9], -3.68; in [13], -2.77; in [14] it was -4.56 (inactive); in assay [15] it was -0.552 (inactive); in [16], 0.0018 (inactive). The composite z-score is 0.717 (inactive) in [4], -0.02 in assay [10], 0.586 (inactive) in [11] and 0.309 in assay [12].

With `COc1ccc([Si](C)(C)[C@H]2[C@H](CC(=O)N3Cc4ccccc4C[C@H]3CO)O[C@@]3(C(=O)N(C)c4c(Br)cc(C)cc43)[C@@H]2C)cc1`, the z-score in assay [1] was -4.15; in [2] it was 0.915 (inactive); in assay [3], -6.33 (inactive); in assay [5] it was 1.72 (inactive); in assay [6], 3.17 (inactive); in assay [7] it was -0.652 (inactive). The z-score is -0.984 (inactive) in assay [8]; -6.22 in [9]; -2.61 in assay [13]; -4.14 (inactive) in assay [14]; 0.18 (inactive) in [15]; -0.569 (inactive) in assay [16]. For the same molecule, the composite z-score in assay [4] is 0.973 (inactive); in [10], -0.134; in assay [11] it was 0.0621 (inactive); in assay [12] it was 0.445.

These data come from PubChem BioAssay.
